TDP1 cell CPT = DT40-hTDP1 cell growth loss with CPT | Potency, µM (highest dose often 46.2 µM), for the others: top-dose activity change, negative = growth inhibition, actives largely listed as inhibitors | chicken DT40 Tdp1-/-;hTDP1 cells + 20 nM CPT, ATP luminescence, 48 h | AID 686979 | 420,000 tested, 12% active; note: potency is the fitted concentration of half-maximal effect; % is set by controls: 0 for no effect and ±100 for the full control effect; nearly all actives have a fitted effect of over 55% in size
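Chicken DT40 Tdp1-/- cells stably complemented with human TDP1 were seeded at 400 cells/well in medium containing 20 nM camptothecin, exposed to pin-transferred compounds, and grown at 37 °C for at least 48 hr. Viability was read as ATP luminescence.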
DRD3 agonist = activates the human D3 dopamine receptor | P35462 | D3R DiscoveRx beta-arrestin cells, luminescence, 90 min | max activation, % | 410,000 tested, 0.58% active | AID 652048; in the data active = max activation above about 30%; note: 0% is about no effect
Target sequence (P35462 whole entry, looked up): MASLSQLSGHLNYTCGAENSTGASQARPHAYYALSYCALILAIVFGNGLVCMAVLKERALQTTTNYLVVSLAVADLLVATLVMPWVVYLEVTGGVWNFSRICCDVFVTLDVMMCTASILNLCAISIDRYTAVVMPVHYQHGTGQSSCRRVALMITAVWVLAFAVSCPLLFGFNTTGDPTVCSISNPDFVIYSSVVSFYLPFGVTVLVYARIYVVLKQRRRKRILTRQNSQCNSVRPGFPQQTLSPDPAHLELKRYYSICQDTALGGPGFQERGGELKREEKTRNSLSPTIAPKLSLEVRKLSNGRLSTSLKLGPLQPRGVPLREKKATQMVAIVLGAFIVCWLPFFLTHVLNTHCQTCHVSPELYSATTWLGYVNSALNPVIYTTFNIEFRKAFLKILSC
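Agonist mode: compounds and dopamine controls were applied to plated cells for 90 min at 37 degrees C after an overnight attachment at 1500 cells/well. Luminescent read-out followed 30 - 60 minutes at room temperature with DiscoveRx detection reagent.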
D3 antag = blocks the human D3 dopamine receptor. D3R cells, DiscoveRx beta-arrestin luminescence, antagonist mode; active compounds read low. max response, negative = inhibition, %. 360,000 tested, 2.5% active. AID 652054; in the data active = max response below about -50%; inconclusive = no clear call, values can overlap the other calls; note: % is set by controls: 0 for no effect and ±100 for the full control effect
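Cells plated overnight at 1500 cells/well, then exposed to library compounds with dopamine controls for 90 minutes at 37 degrees C. DiscoveRx reagent added for 30–60 minutes at room temperature; luminescence read, quantitative HTS format.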
TDP1 cell noCPT = qHTS for Inhibitors of human tyrosyl-DNA phosphodiesterase 1 (TDP1): qHTS in cells in absence of CPT; DT40 Tdp1-/- hTDP1 cells, no CPT, ATP luminescence, 48 h; Potency, µM (highest dose often 46.2 µM), for inactives: top-dose activity change, negative = growth inhibition, hits mostly inhibitors; 420,000 tested, 15% active; note: potency is the fitted concentration of half-maximal effect; % is set by controls: 0 for no effect and ±100 for the full control effect; nearly all actives have a fitted effect of over 55% in size
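Growth of hTDP1-complemented DT40 Tdp1-knockout cells is measured by ATP luminescence after at least 48 hr compound exposure at 37 °C, with DMSO substituting for the 20 nM CPT used in the parallel screen.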
ClpP mod = qHTS Assay for Activators of ClpP; ATP-dependent Clp protease proteolytic subunit (Bacillus subtilis (strain 168)), P80244; purified B. subtilis ClpP, FRET peptide cleavage, 20 min; Potency, µM (top dose mostly 57.5 µM), without a hit: top-dose activity change, negative = active; 340,000 tested, 1.9% active; AID 651965, 2013; active = well fitted falling curve with a large enough effect; inconclusive = small, poorly fitted or top-dose-only effect; inactive = no such curve, though single readings can be large or run the other way; note: potency is the fitted concentration of half-maximal effect; the source files actives as falling curves though it sought activators and does not explain the sign; nearly all actives have a fitted effect of over 65% in size
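Buffer: 100 mM Tris/HCl pH8, 100 mM KCl, 0.05% low protease BSA, 2.5% glycerol, 0.01% Tween-20. ClpP 10 microg/mL final; 20 min RT; delta FRET normalized to ADEP and DMSO controls.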
IL1B secr inh = inhibitors of inflammasome signaling (IL-1 beta secretion); 360,000 tested, 4.7% active; THP-1 LPS/ATP IL-1B secretion, AlphaLISA, 16 h; active compounds read low; activity change, % at 57.5 µM; in the data active = activity change below about -50%; inconclusive = mostly about -30% to -49%; note: % is set by controls: 0 for no effect and ±100 for the full control effect
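THP-1 cells pretreated 1 hr with compounds (up to 57.5 uM final), then stimulated with LPS (250 ng/mL final) plus ATP (1.25 mM final); secreted IL-1B measured by AlphaLISA after 16 hr, decreased signal indicating inhibition.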
* marks the source's active call; other numbers are inactive results; ? = inconclusive; . = not tested or not shown; [ ] = another dose, or the depositor's remark. A selection: hits, their analogues and other compounds. The true share with any hit is near 21%. Unless noted, calls come from the whole dose curve; as a rule, active = well fitted inhibition curve with a large enough effect; inconclusive = small, poorly fitted or top-dose-only effect; inactive = flat fitted curve, though single readings scatter.

SMILES	TDP1 cell CPT	DRD3 agonist	D3 antag	TDP1 cell noCPT	ClpP mod	IL1B secr inh
COC(=O)c1cn(-c2ccccc2)nc1-c1ccc(OC)c(OC)c1	-2.4%	12.1	31.6	?	-4.8%	10.7
O=C(CCc1nc(-c2ccccc2)no1)N1CCCC1	4.2%	-4.2	-10.6	-15.8%	-2.6%	-2.4
CCOC(=O)c1[nH]c(C)c(C(=O)Nc2ccccc2F)c1C	2.31µM*	3.2	10.9	2.59µM*	0.3%	0.0
CN1CCCC2(CCN(C(=O)c3cnccn3)CC2)C1	5.1%	.	.	-1.1%	.	.
CC1CCN(C(=O)CSc2nc3ccccc3s2)CC1	11.8%	-2.0	-0.6	-13.9%	-2.6%	-14.5
CCOC(=O)CNC(=O)c1cc2c(=O)[nH]c3ccc(C)cc3c2s1	34.8%	0.5	4.7	10.3%	4.4%	-12.4
CC/C=C/C(=O)N1CC2(CC(c3cccc(NC(=O)CC(c4ccccc4)c4ccccc4)c3)=NO2)C[C@@H]1C(N)=O (stereo partly drawn)	-85.6%	-20.9	13.8	16.4µM*	-2.9%	?
Cc1c(-c2c(C#N)c(N)nc3c2CCCCCC3)cnn1C	-13.3%	-0.1	1.3	-17.3%	12.6µM*	-6.6
COc1ccc(NC(=O)CSc2nnc(C3CCCCC3)n2-c2ccccc2)cc1	14.6µM*	0.9	18.9	18.4µM*	1.3%	-5.7
O=C(COC(=O)c1cc(S(=O)(=O)N2CCOCC2)c(Cl)cc1Cl)NC1CC1	2.7%	5.5	-0.4	2.5%	?	-96.7*
CCOC(=O)C1(CCOc2ccccc2)CCN(Cc2ccncc2)CC1	?	-7.8	-11.4	25.9µM*	.	-20.1
CC1CCN(C(=O)c2[nH]cnc2C(=O)NCCCCCNC(=O)OC(C)(C)C)CC1	?	-1.4	0.5	-22.1%	-0.9%	-2.4
Cc1cc(N2CCC(C)CC2)nc2ccc(NC(=O)Cc3ccccc3Br)cc12	20.6µM*	-9.3	.	13µM*	3.8%	.
COc1ccc(/C=N/NC(=O)Cn2nc([N+](=O)[O-])cc2C)c(OC)c1OC	-0.1%	-6.4	-13.5	-19.9%	-3.6%	0.0
COc1ccc(CN(C(=O)/C=C/c2ccccc2Cl)C2CCS(=O)(=O)C2)cc1 (stereo not drawn)	?	7.5	3.6	23.1µM*	-1.1%	0.0
COc1ccccc1CNc1nc(NCCNC(C)=O)c2sccc2n1	?	4.6	0.0	?	-22.8%	86.8
CCc1ccccc1NC(=O)CSc1ncc2c(n1)-c1ccccc1N(C)S2(=O)=O	?	1.6	.	?	3.9%	.
CC(C)(C)c1cc(CCC(=O)NNC(=O)c2ccncc2)cc(C(C)(C)C)c1O	-2.2%	3.7	-0.8	25.1%	-2.4%	?
CC(=O)c1ccccc1-c1ccc2c(c1)CC(CNC(=O)C[C@@H]1C[C@@H](C)NC(=S)N1)O2 (stereo partly drawn)	-7.9%[9.04 µM]	.	.	-7.3%	.	.
Cc1ccc(C)c(NC(=O)CCS(=O)(=O)c2cccc3nsnc23)c1	-11.5%	1.5	.	-8.1%	-0.8%	.
Oc1ccccc1-c1nc(N2CCN(Cc3ccccc3)CC2)c2ccccc2n1	?	2.3	-1.5	?	1.4%	13.5
Cc1ccc(C)c(OC(=O)c2cccnc2)c1	-3.3%	-3.1	-2.0	3.5%	-0.9%	10.6
Clc1ccc(SCCOCCN2CCCCCC2)cc1	?	-7.5	-114.7*	?	-1.8%	-8.0

From PubChem BioAssay
